Experimental data from PubChem BioAssay.
Activity calls are given as the source filed them.

Tests used:
[1] = tested on: PRMT1 (protein arginine N-methyltransferase 1); assay: small molecules binding arginine methyltransferase PRMT1 – biochemical, small-molecule microarray, 635 nm fluorescence, primary screen (AID 1088); conditions: higher = more signal;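 also: binding of Prmt1 protein to compounds spotted on small-molecule microarray slides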
[2] = growth effects on S. cerevisiae YJM789 – YJM789 clinical isolate, OD600, 24 h, basal, primary screen (AID 1089); conditions: higher = more signal, called active from +8 up or from −8 down;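 also: growth of clinical yeast isolate S. cerevisiae YJM 789 seeded 1000 cells per well; test concentration not given here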
[3] = S. pombe growth modifiers, basal conditions – strain 972, OD600, 24 h, no modulator, primary screen (AID 1090);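 also: basal condition with compound alone and no growth modifier present; test concentration not given here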; conditions: S. pombe 972 growth, higher = more signal, called active from +8 up or from −8 down
[4] = budding yeast growth modifiers under rapamycin – strain BY4716, OD600, 96 h, primary screen (AID 1091); also: test concentration not given here; conditions: S. cerevisiae BY4716 + rapamycin, higher = more signal, called active from +8 up or from −8 down
[5] = biological target: Torsin-1A-interacting protein 2 (Homo sapiens) (UniProt Q8NFQ8); assay: small molecules binding lysate-expressed LULL1 – cell lysate, human LULL1 lysate, 635/667 nm fluorescence, primary screen (AID 1092); conditions: small-molecule microarray, hLULL1 lysate binding, 635 nm fluorescence; higher = more signal;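 also: probe is lysate of COS7 cells overexpressing human LULL1; score merges per-feature 667 nm fluorescence with signal-to-noise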
[6] = optical density change of DRC41 E. coli – strain DRC41, OD650, 24 h, E. coli filamentation project, primary screen (AID 1093);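 also: MC1000 strain lacking acrAB efflux and sulA so SOS filamentation is blocked; test concentration not given here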; conditions: E. coli DRC41 growth, higher = more signal, called active from +8 up or from −8 down
[7] = probe aLefty2 binding to arrayed compounds – biochemical, biotinylated probe, 635/667 nm fluorescence, primary screen (AID 1094); conditions: small-molecule microarray, higher = more signal;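 also: score merges spot fluorescence near 667 nm with spot signal-to-noise ratio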
[8] = tested on: Noggin (protein binding on small-molecule microarray); assay: small molecules binding Noggin protein – biochemical, 635/667 nm fluorescence, primary screen (AID 1095); conditions: 635 nm fluorescence, higher = more signal;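 also: score merges 667 nm feature fluorescence with signal to noise over triplicate slides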
[9] = biological target: Neurogenic locus notch homolog protein 3 (Homo sapiens) (UniProt Q9UM47); assay: small molecules binding NOTCH3 protein – biochemical, 635/667 nm fluorescence, primary screen (AID 1096); conditions: small-molecule microarray, 635 nm fluorescence, higher = more signal
[10] = probe aEGFR binding to arrayed compounds – biochemical, biotinylated probe, 635/667 nm fluorescence, primary screen (AID 1097); conditions: small-molecule microarray, higher = more signal;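 also: probe is a biotinylated anti-EGFR antibody binding compounds printed on slides; score combines fluorescence near 667 nm and signal to noise of each spot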
[11] = tested on: Plasmodium falciparum Sir2 (PF13_0152, Sir2A); assay: Plasmodium falciparum Sir2A binding compounds – biochemical, small-molecule microarray, 635 nm fluorescence, primary screen (AID 1098); conditions: fluorescence 635 nm, higher = more signal;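 also: score merges spot fluorescence intensity with its signal-to-noise ratio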
[12] = probe aDKK1 binding to arrayed compounds – biochemical, biotinylated probe, 635/667 nm fluorescence, primary screen (AID 1099); conditions: small-molecule microarray, higher = more signal;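 also: score merges 667nm spot fluorescence with signal to noise across triplicate slides; reference of the scale not given here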
[13] = probe aCHRDL2 binding to arrayed compounds – biochemical, biotinylated probe, 635/667 nm fluorescence, primary screen (AID 1100); conditions: small-molecule microarray, higher = more signal
[14] = change in splice reporter luminescence, either direction, cell-based, HEK293, spliceosome inhibition project, primary screen (AID 1101); conditions: HEK293 splicing luciferase reporter, 24 h, higher = more signal, called active from +8 up or from −8 down;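 also: HEK293 cells carrying a splicing-competent luciferase reporter gene; test concentration not given here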
[15] = biological target: Fibroblast growth factor 10 (Homo sapiens) (UniProt O15520); assay: compounds binding fibroblast growth factor 10 – biochemical, small-molecule microarray, 635 nm fluorescence, primary screen (AID 1102); conditions: FGF10 binding, fluorescence 635 nm, higher = more signal
[16] = tested on: glycogen synthase kinase-3 (GSK3A per assay name; protocol says GSK3B); assay: compounds binding glycogen synthase kinase-3 – biochemical, small-molecule microarray, 635 nm fluorescence, GSK3A, primary screen (AID 1103); conditions: fluorescence 635 nm, higher = more signal; also: the record names both GSK3A and GSK3B
[17] = biological target: Epidermal growth factor receptor (Homo sapiens) (UniProt P00533); assay: compounds binding epidermal growth factor receptor – biochemical, small-molecule microarray, 635 nm fluorescence, primary screen (AID 1104); conditions: EGFR binding, higher = more signal;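 also: score merges 667 nm emission intensity with spot signal to noise over triplicate slides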
[18] = biological target: Follistatin-related protein 3 (Homo sapiens) (UniProt O95633); assay: compounds binding follistatin-related protein 3 – biochemical, small-molecule microarray, 635 nm fluorescence, primary screen (AID 1105); conditions: FSTL3 binding, higher = more signal;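 also: score merges emission near 667 nm and signal to noise per printed spot across three slides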
[19] = biological target: Dickkopf-related protein 1 (Homo sapiens) (UniProt O94907); assay: small molecules binding DKK1 protein – biochemical, small-molecule microarray, 635 nm fluorescence scan, primary screen (AID 1106); conditions: higher = more signal;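 also: score merges emission near 667 nm with signal to noise over three replicate slides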
[20] = tested on: Inhibin beta A chain (activin A); assay: small molecules binding activin A – biochemical, small-molecule microarray, 635 nm fluorescence scan, primary screen (AID 1107); conditions: INHBA, higher = more signal;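 also: mouse activin A protein probed at 4.33 µg/mL on printed slides; score merges bound-protein fluorescence near 667 nm with spot signal-to-noise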

Sequence of Torsin-1A-interacting protein 2 (Homo sapiens) (Q8NFQ8 whole entry, looked up): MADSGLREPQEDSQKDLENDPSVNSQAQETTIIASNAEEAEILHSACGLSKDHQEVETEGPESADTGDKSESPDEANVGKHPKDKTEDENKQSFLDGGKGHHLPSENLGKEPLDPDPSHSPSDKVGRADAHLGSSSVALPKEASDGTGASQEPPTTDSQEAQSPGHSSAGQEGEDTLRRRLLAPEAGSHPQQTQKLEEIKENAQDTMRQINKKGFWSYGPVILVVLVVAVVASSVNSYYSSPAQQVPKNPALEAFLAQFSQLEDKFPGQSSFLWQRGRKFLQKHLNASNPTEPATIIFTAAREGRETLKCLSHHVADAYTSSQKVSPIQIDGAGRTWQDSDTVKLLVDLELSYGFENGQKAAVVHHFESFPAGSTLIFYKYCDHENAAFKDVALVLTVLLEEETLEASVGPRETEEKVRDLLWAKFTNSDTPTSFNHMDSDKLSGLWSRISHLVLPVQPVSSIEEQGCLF
Sequence of Epidermal growth factor receptor (Homo sapiens) (P00533 whole entry, looked up): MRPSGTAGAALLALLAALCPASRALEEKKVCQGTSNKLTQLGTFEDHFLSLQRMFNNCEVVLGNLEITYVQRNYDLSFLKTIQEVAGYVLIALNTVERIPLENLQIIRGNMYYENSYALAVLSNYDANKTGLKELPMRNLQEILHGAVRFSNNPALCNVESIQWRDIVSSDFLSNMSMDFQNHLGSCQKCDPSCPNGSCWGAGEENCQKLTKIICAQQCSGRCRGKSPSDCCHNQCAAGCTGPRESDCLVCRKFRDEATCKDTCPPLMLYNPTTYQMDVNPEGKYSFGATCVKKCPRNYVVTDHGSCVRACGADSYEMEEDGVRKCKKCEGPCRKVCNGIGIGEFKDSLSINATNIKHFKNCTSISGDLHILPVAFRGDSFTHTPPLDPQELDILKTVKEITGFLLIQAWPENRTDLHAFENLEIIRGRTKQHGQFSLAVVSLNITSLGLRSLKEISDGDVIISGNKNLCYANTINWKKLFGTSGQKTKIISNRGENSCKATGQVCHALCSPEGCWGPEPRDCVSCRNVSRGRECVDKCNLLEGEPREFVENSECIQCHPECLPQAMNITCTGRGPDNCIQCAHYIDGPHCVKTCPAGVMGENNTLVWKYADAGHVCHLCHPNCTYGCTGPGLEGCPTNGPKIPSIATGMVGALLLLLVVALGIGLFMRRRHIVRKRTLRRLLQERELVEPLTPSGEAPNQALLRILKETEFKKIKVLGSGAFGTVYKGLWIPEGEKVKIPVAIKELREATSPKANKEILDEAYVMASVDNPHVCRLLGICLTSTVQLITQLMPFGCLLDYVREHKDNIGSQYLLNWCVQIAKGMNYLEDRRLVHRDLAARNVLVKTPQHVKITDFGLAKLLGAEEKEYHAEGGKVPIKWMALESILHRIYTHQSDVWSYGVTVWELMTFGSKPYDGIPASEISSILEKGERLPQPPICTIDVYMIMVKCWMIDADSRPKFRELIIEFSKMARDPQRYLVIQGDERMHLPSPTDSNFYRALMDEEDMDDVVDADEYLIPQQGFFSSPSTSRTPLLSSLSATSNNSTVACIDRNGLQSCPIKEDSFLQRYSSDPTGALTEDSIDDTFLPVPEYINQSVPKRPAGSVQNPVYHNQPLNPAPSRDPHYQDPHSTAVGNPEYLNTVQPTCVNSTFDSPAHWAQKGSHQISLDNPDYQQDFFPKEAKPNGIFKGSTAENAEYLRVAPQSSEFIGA
Sequence of Follistatin-related protein 3 (Homo sapiens) (O95633 whole entry, looked up): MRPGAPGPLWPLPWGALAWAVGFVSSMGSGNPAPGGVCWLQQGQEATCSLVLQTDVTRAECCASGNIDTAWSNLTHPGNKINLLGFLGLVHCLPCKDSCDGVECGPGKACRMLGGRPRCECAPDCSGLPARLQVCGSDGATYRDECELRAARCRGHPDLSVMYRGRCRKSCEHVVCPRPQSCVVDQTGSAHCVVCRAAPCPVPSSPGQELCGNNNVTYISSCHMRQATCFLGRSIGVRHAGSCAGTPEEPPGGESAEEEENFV
Sequence of Neurogenic locus notch homolog protein 3 (Homo sapiens) (Q9UM47 whole entry, looked up): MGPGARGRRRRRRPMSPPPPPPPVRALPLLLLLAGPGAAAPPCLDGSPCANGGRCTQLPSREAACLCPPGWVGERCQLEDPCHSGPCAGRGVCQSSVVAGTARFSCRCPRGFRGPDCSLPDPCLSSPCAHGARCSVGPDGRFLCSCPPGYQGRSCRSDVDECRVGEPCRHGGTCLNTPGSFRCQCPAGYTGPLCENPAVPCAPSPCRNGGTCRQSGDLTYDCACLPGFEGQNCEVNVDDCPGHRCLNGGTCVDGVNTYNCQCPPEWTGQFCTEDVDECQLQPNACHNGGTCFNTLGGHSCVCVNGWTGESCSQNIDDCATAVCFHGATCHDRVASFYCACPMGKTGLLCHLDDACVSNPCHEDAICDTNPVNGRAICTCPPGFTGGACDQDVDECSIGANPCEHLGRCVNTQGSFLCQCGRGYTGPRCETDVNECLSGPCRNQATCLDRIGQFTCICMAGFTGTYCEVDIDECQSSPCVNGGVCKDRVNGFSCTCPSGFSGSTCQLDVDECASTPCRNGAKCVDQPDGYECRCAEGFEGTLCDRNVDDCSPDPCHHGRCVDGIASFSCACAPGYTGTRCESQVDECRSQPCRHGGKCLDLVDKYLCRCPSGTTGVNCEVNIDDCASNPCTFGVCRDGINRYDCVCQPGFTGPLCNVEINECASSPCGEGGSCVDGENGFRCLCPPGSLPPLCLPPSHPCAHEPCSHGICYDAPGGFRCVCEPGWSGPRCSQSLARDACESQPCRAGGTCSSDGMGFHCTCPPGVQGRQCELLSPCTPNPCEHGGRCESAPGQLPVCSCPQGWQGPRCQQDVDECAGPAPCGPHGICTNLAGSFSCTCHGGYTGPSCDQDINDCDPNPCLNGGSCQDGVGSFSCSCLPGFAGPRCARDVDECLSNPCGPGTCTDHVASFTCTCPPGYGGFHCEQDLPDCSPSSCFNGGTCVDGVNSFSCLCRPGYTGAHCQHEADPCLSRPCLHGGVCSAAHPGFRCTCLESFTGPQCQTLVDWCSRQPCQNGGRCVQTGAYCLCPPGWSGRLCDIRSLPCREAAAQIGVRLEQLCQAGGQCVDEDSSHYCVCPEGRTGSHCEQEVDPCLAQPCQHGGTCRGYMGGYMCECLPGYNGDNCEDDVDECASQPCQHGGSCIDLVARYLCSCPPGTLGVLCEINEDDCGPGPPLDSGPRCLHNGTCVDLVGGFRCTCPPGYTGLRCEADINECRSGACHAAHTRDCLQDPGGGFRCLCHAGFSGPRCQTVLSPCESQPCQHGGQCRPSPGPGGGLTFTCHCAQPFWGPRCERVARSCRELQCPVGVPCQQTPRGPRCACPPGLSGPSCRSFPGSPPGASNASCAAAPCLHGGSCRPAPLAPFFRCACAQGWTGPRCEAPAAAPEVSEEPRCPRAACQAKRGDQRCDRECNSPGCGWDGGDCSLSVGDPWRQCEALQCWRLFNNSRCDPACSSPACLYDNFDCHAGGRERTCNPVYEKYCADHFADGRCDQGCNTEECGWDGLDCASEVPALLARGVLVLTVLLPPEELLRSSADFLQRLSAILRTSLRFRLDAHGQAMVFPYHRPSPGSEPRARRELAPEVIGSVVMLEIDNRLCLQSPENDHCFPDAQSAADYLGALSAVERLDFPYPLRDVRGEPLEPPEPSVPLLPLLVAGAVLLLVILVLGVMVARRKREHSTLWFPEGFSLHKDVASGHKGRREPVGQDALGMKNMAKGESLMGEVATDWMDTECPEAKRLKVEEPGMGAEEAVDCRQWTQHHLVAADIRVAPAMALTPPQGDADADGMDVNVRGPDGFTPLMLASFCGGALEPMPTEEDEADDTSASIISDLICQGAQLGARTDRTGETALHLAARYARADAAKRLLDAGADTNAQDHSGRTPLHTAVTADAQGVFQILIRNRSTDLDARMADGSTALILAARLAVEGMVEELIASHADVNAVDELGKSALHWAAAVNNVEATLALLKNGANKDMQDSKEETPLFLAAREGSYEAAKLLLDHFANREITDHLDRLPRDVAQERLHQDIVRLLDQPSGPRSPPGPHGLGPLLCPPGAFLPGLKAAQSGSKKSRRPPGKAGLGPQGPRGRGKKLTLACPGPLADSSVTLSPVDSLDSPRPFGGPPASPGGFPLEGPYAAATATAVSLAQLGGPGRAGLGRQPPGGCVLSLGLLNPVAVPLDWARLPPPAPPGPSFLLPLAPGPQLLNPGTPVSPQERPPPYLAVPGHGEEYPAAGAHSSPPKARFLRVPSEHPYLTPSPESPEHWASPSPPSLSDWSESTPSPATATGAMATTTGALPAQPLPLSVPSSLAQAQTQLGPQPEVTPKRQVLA
Sequence of Dickkopf-related protein 1 (Homo sapiens) (O94907 whole entry, looked up): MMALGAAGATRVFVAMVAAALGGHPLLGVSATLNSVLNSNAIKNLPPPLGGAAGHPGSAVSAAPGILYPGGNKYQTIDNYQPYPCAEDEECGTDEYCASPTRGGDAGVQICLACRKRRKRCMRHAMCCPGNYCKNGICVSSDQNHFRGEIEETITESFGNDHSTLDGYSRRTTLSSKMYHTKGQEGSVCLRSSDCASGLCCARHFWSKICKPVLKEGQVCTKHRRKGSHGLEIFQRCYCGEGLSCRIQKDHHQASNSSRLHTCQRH
Sequence of Fibroblast growth factor 10 (Homo sapiens) (O15520 whole entry, looked up): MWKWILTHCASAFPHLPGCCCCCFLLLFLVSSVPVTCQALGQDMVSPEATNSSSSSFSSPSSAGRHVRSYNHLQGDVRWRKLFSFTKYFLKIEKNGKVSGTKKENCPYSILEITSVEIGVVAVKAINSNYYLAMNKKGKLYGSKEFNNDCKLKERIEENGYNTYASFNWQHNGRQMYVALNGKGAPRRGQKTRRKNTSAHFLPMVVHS

Compound | composite z-score [1] | z-score [2] | z-score [3] | z-score [4] | composite z-score [5] | z-score [6] | composite z-score [7] | composite z-score [8] | composite z-score [9] | composite z-score [10] | composite z-score [11] | composite z-score [12] | composite z-score [13] | z-score [14] | composite z-score [15] | composite z-score [16] | composite z-score [17] | composite z-score [18] | composite z-score [19] | composite z-score [20]
COC(=O)CC=C[C@@H](C)[C@@H](C=NOC(C)CN1CCCCc2nc(C)c(C)cc21)NS(=O)(=O)c1ccc(C)cc1 (stereo not given in full) | 0.63 | -1.12 (inactive) | 0.22 (inactive) | 0.121 (inactive) | -0.137 | 0.86 (inactive) | 0.0768 | 0.52 | 0.265 | -0.0836 | 0.361 | -0.0704 | 0.0097 | -0.182 (inactive) | -0.129 | 0.165 | 1 | 0.437 | 0.846 | 1.15
CO[C@@H]1COC(=O)[C@H](COCc2ccccc2)NC(=O)CC=C[C@@H](C)[C@H](OC)COC(=O)[C@@H](C)NC(=O)CC=C[C@H]1C | 1.39 | 0.203 (inactive) | -0.536 (inactive) | 0.55 (inactive) | -1.07 | 1.52 (inactive) | -0.147 | 1.16 | -0.0488 | -0.166 | 1.57 | -0.556 | -0.97 | 0.0772 (inactive) | 0.0278 | -0.314 | 0.378 | 0.754 | 1.16 | 1.84
CCc1cc2c(nc1CC)CCN(CCC(C)=NOC(C)CN1CCCCc3nc(C)c(C)cc31)C2 (stereo not given) | 1.49 | -0.379 (inactive) | -16.2 (active) | -0.755 (inactive) | 2.42 | 0.546 (inactive) | 0.0809 | 0.932 | 1.08 | 0.142 | 0.526 | -0.0521 | -0.215 | -0.242 (inactive) | 0.628 | 1.25 | 0.81 | 1.19 | 0.841 | 1.31
O=C1C[C@@H](O)[C@@H](O)[C@@H]2[C@@H]3C(=O)N(C4CCCCC4)C(=O)[C@@H]3CC[C@@H]12 | 0.607 | 0.93 (inactive) | -0.509 (inactive) | -0.149 (inactive) | 0.905 | 0.536 (inactive) | -0.137 | 0.354 | 0.57 | -0.0921 | 0.607 | -0.28 | -0.504 | 0.602 (inactive) | 1.11 | 0.235 | 0.613 | 0.59 | 0.555 | -0.156
CC(CCN1CCc2nc(-c3ccccc3)c(-c3ccccc3)cc2C1)=NO[C@@H](C)c1cc(-c2c(C)cc(C)cc2C)no1 | 0.535 | -0.295 (inactive) | -0.974 (inactive) | -3.2 (inactive) | 0.838 | -0.394 (inactive) | -0.186 | -0.0011 | -1.29 | -0.17 | 0.655 | -0.0029 | 0.77 | -1.56 (inactive) | -0.567 | -0.725 | -0.345 | -0.601 | -0.524 | 0.5
O=C1[C@H]2[C@H]3[C@H](O)[C@H](O)CC(=NO[C@@H]4O[C@H](CO)[C@@H](O)[C@H](O)[C@H]4O)[C@H]3CC[C@H]2C(=O)N1C[C@@H]1CCCO1 | -0.099 | 0.539 (inactive) | 0.944 (inactive) | 0.734 (inactive) | -0.162 | 0.457 (inactive) | 0.0136 | 0.379 | 0.0492 | -0.0578 | 0.323 | -0.273 | -0.344 | 0.0676 (inactive) | 0.0269 | -0.027 | 0.522 | 0.0553 | -0.0079 | -0.915
CN1CCc2nc(-c3ccccc3)c(-c3ccccc3)cc2C1 | -0.288 | 0.0301 (inactive) | 0.173 (inactive) | -1.35 (inactive) | -0.0501 | 0.697 (inactive) | 0.361 | 0.405 | 0.157 | -0.0382 | -0.0565 | -0.284 | -0.225 | 0.0199 (inactive) | 0.486 | 0.256 | 0.134 | 0.359 | 0.503 | 0.334
CC(=O)OC[C@H]1O[C@H](CC=NO[C@@H](C)c2cc(-c3c(C)cc(C)cc3C)no2)C=C[C@@H]1OC(C)=O | -0.0654 | 0.208 (inactive) | -0.0489 (inactive) | 0.523 (inactive) | -0.382 | -0.542 (inactive) | -0.212 | 0.342 | 0.106 | -0.0662 | -0.229 | -0.341 | 0.0256 | 0.708 (inactive) | -0.151 | -0.55 | 0.0164 | -0.037 | -0.0281 | 0.363
C[C@@H](c1ccccc1)N1C(=O)[C@H]2[C@H]3[C@H](O)[C@H](O)CC(=NNC(=O)OCc4ccccc4)[C@@H]3CC[C@H]2C1=O | 1.57 | -0.291 (inactive) | 0.452 (inactive) | 5.24 (inactive) | 0.0265 | 0.482 (inactive) | -0.19 | 1.89 | -0.11 | -0.508 | 0.404 | -0.657 | -1.57 | 0.574 (inactive) | -0.0948 | 1.25 | 0.845 | 1.5 | 1.94 | 1.56
CO[C@@H]1C=CCC(=O)N[C@@H](C)C(=O)OC[C@@H](OC)[C@H](C)C=CCC(=O)OC[C@H]1C | 1.37 | -0.563 (inactive) | -0.832 (inactive) | -0.333 (inactive) | -1.33 | 0.615 (inactive) | -0.124 | 1.89 | 0.312 | -0.0357 | 1.27 | -0.266 | -1.14 | 0.175 (inactive) | 0.656 | 0.808 | 1.07 | 1.53 | 1.35 | 1.77
